# Compound activity deposited in PubChem by The Scripps Research Institute Molecular Screening Center.
# PME-1 primary = blocks human protein phosphatase methylesterase 1; recombinant PME-1, FP-Rh probe fluorescence polarization; inhibition, % at 5.9 µM; 320,000 tested, 0.53% active; AID 2130;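 active means inhibition above the campaign mean of all compounds plus 3 SD, cut at about 26% in these data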;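 further: competitive labeling of PME-1 active site by serine hydrolase directed probe; 0% = PME-1 with DMSO and 100% = wells lacking PME-1 enzyme; inhibitors block probe labeling so polarization falls and inhibition rises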
# LYPLA2 counter = blocks human lysophospholipase 2, a PME1 counter-screen | O95372 | recombinant LYPLA2, FP-Rh probe fluorescence polarization | inhibition, % at 5.9 µM | 320,000 tested, 0.38% active | AID 2177;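 active means inhibition above the screen-wide mean plus 3 SD, limit set per campaign, cut at about 26% in these data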;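 further: 0% = LYPLA2 with DMSO and 100% = wells lacking LYPLA2 enzyme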
# PREPL inh = human PREPL enzyme inhibition. Q4J6C6. recombinant PREPL, fluorescence polarization activity-based probe. inhibition, % at 5.96 µM. 320,000 tested, 0.68% active;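 further: 0% = enzyme with DMSO and 100% = wells lacking enzyme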
# LYPLA1 counter = blocks human lysophospholipase 1, a PME1 counter-screen. 320,000 tested, 0.16% active. O75608. recombinant LYPLA1, FP-Rh probe fluorescence polarization. AID 2174. inhibition, % at 5.9 µM;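 active means inhibition above the mean of all tested compounds plus 3 SD, set per campaign, cut at about 14% in these data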;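 further: inhibitors block serine hydrolase probe labeling of LYPLA1 so polarization falls; 0% = enzyme with DMSO and 100% = wells lacking LYPLA1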
# Target sequence (O75608 whole entry, looked up): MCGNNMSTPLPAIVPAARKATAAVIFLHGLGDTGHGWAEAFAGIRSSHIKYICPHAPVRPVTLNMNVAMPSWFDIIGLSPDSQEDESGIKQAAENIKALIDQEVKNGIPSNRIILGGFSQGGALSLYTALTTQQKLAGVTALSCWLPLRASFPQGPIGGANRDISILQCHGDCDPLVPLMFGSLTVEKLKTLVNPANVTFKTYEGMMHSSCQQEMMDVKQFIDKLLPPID
# Fam108B counter = blocks mouse Fam108B hydrolase in RBBP9 counter-screen; recombinant Fam108B, FP-Rh probe fluorescence polarization; AID 1947; 300,000 tested, 0.33% active; inhibition, % at 9.51 µM;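 active means inhibition above the screen mean inhibition plus 3 SD, computed separately per campaign, cut at about 18% in these data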;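 further: inhibitors lower polarization as less probe binds the enzyme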
# PREPL inh cf = human PREPL inhibition, confirmation; AID 2803; inhibition, % at 5.96 µM; shares compounds with PREPL inh; 2,000 tested, 67% active; recombinant PREPL, fluorescence polarization activity probe;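 further: 0% = protein with DMSO and 100% = wells lacking protein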
# * = called active by the depositor; . = no result shown. Rows were chosen to be rich in hits. Some 1.3% of all compounds tested hit in one or more screens of this group. Unless noted, no stated cut-off is given here; in the data, active means inhibition above about 43%; inactive means the rest.
SMILES,PME-1 primary,LYPLA2 counter,PREPL inh,LYPLA1 counter,Fam108B counter,PREPL inh cf
Cc1ccc(N)cc1N,-4.1,3.0,53.5*,-0.8,.,3.8
Cc1c(N=Cc2c(O)n(CCc3ccc(F)cc3)c(=O)[nH]c2=O)c(=O)n(-c2ccccc2)n1C,-4.2,-1.1,8.4,0.9,-4.2,.
O=C(c1ccc2c(c1)N(Cc1ccccc1)CCS2)N1CCC2(CC1)OCCO2,6.7,2.0,57.7*,4.9,0.3,54.6*
CN1C[C@H](CNC(=O)OCc2ccccc2)C[C@@H]2c3cccc4c3c(cn4C)C[C@H]21,1.7,3.4,64.0*,0.4,2.3,61.0*
Cc1c(N)c(C)c([N+](=O)[O-])c(C)c1[N+](=O)[O-],1.2,0.3,-1.8,-4.5,0.3,.
CCN1CC2(COC(=O)c3ccccc3N)CCC(OC)C34C5CC6C(OC)CC(O)(C5C6OC)C(O)(C(OC)C23)C14 (stereo unspecified),5.3,1.7,45.0*,1.1,-1.7,45.1*
CCOc1ccc(N=C2SCCCN2C)cc1,1.2,2.0,7.6,-1.3,-2.9,.
C=CCn1c(O)c(C(CC)=NCc2ccc3c(c2)OCO3)c(=O)[nH]c1=O,1.7,3.1,55.1*,-0.3,2.4,53.3*
C=CCn1c(O)c(C(C)=NCCc2c[nH]c3ccccc23)c(=O)[nH]c1=O,-0.4,1.9,49.0*,-3.0,0.8,47.8*
Cc1[nH]c2ccc(OCc3ccccc3)cc2c1CCN,-1.3,-2.2,50.3*,-2.5,8.2,44.4*
CC(C)CN1CCN(Cc2ccc(F)cc2Cl)CC1CCO (stereo unspecified),-1.8,-1.7,5.5,-1.0,2.2,.
C=CCN1C(=O)c2ccccc2Sc2ccc(C(=O)N3CCC4(CC3)OCCO4)cc21,-1.4,6.5,-7.2,-1.1,3.8,.
Cc1ccc(N)c(N)c1,-2.7,2.6,-0.7,-0.8,.,.
C[n+]1c(-c2ccccc2)cc(CCCCc2cc(-c3ccccc3)[n+](C)c(-c3ccccc3)c2)cc1-c1ccccc1,-3.2,-1.7,45.8*,-5.0,-2.8,46.2*
C=CCn1c(O)c(C(C)=NCCC(c2ccccc2)c2ccccc2)c(=O)[nH]c1=O,1.8,0.9,1.9,-0.5,2.0,.
COc1ccccc1/C=C1/C(=N/O)C2CCN1CC2,2.5,1.1,-10.4,1.5,-2.9,.
CCOc1ccccc1-n1c(O)c(C=NCCCn2ccnc2)c(=O)[nH]c1=O,-4.4,9.3,1.4,2.8,-5.3,.
Cc1ccc(C[n+]2c(-c3ccc(C)cc3)cc(-c3ccc(C)cc3)cc2-c2ccc(C)cc2)cc1,2.0,1.3,54.9*,1.1,3.4,52.2*
COC(=O)[C@@H]1C[C@@]1(C)[C@@H](NP(=O)(c1ccccc1)c1ccccc1)c1ccccc1,7.6,-0.4,48.0*,2.1,-2.1,55.8*
COc1ccc2[nH]c(C)c(CCNCc3cn(C)c4ccccc34)c2c1,0.8,-2.6,69.9*,-1.8,.,54.2*
CCCCn1c(O)c(C(C)=NCCc2c[nH]c3ccccc23)c(=O)[nH]c1=O,7.2,20.6,44.4*,0.6,-2.1,36.1
Cc1[nH]c2ccccc2c1CCNCc1cccnc1,-4.3,6.3,-5.5,3.8,2.2,.
O=C(O)c1[nH]c(=O)[nH]c(=O)c1F,-7.9,7.6,-10.2,1.2,-0.1,.
Cc1ccc(-c2cc(-c3ccc(C)cc3)[n+](-c3ccc(C(=O)O)cc3)c(-c3ccc(C)cc3)c2)cc1,5.8,6.2,2.5,4.4,-1.2,.
CCCCn1c(O)c(C(CC)=NCc2ccc3c(c2)OCO3)c(=O)[nH]c1=O,-3.6,12.5,48.7*,-3.6,1.1,49.1*
CC(C)n1cc(C(=O)N(CC(=O)NC(C)(C)C)Cc2ccccc2)cn1,-6.9,1.6,2.7,-1.7,1.1,.
